“And” between values parts separate entries of the source, which are not always exact repeats. Identical values can stand only once. Results filed as inconclusive are left out. A call without a number means that no potency is given here. The source made the active and inactive calls. Calls come from the whole dose curve; as a rule, active = well fitted activation curve with a large enough effect in the repeat runs; inconclusive = weak or mixed curves; inactive = no such curve, though single readings can be large or run the other way.
Experiment: qHTS assay for small molecules that induce genotoxicity in human embryonic kidney cells expressing luciferase-tagged ATAD5 (AID 651632); note: nearly all actives have a fitted effect of over 15% in size
Settings: HEK293T ATAD5-luciferase induction, 16 h; series mostly up to 83.3 µM
From the text: U.S. Tox21 Program National Center for Advancing Translational Sciences [NCATS] NIH Chemical Genomics Center [NCGC] U.S. Environmental Protection Agency [EPA] National Institutes of Environmental Health Sciences [NIEHS] National Toxicology Program [NTP] U.S. Food and Drug Administration [FDA] Tox21 Assay Overview: As cancer cells divide rapidly and during every cell division they need to duplicate their genome by DNA replication. The failure to do so results in the cancer cell death. Based on this concept, many chemotherapeutic agents were developed but have limitations such as low efficacy and severe side effects etc. A new cell based assay was developed to find the compounds that effectively block DNA replication either by directly damaging DNA or by inhibiting other cellular mechanisms. Enhanced Level of Genome Instability Gene 1 (ELG1; human ATAD5) protein levels increase in response to various types of DNA damage. Using a luciferase reporter-gene tagged with ATAD5, a cell-based assay [developed by Kyungjae Myung, NHGRI, NIH] was used to measure the induction of ATAD5 in human embryonic kidney cells (HEK293T). So, increase in luciferase activity can be used to identify the compounds that cause genetic stress.
Tox21 Assay Protocol Summary: For genotoxicity screening, 2,000 cells in 5 uL/well were dispensed into white, solid-bottom 1536-well plates using a Multidrop Combi (Thermo Scientific) dispenser. Following transfer of 23 nL compound or DMSO vehicle by a pin tool, the plates were incubated 16 hr at 37C and 5% CO2. 5 ul Amplite (AAT Bioquest, Inc.) was then added to each plate and following 30 min incubation at room temperature, luciferase activity was quantified on a ViewLux CCD-based plate reader.
Potency is the fitted concentration of half-maximal effect.

| SMILES | Potency |
| --- | --- |
| O=C1OC(=O)C2CCCCC12 (stereo not given) | inactive |
| NC(=O)c1cn(Cc2c(F)cccc2F)nn1 | inactive |
| CCc1ccc(O)c(OC)c1 | inactive |
| CCCCCSCCCCC | inactive |
| C/C=C(\C)C#N | inactive |
| COC(=O)CCSCCC(=O)OC | inactive |
| O=C(O)CNC(=O)c1ccc([N+](=O)[O-])cc1 | inactive |
| C1CN(CCOCCN2CCOCC2)CCO1 | inactive |
| NC(=O)c1ccc([N+](=O)[O-])cc1 | inactive |
| CC(C)c1cc2c(cc1S(=O)(=O)O)[C@@]1(C)CCC[C@@](C)(C(=O)O)[C@@H]1CC2 | inactive |
| C=CCOCC(CC)(CO)COCC=C | inactive |
| O=C(O)CCCl | inactive |
| C[C@](N)(Cc1ccc(O)cc1)C(=O)O | inactive |
| CC(C)=CCCC(C)CC(=O)O (stereo not given) | inactive |
| C=C1CC[C@H]2C[C@@H]1C2(C)C | inactive |
| CC(C)(C)c1nnc(NS(=O)(=O)c2ccccc2)s1 | inactive |
| COCCCOCCCOC | inactive |
| O=C1CCCCCCCCCCCN1 | inactive |
| CCOC(=O)c1cccc(N)c1 | inactive |
| CCCCCCCCCCCCCCCCC | inactive |

| SMILES | Potency |
| --- | --- |
| CCCCOCCOCCOCCCC | inactive |
| O=c1cc(-c2ccccc2)oc2ccccc12 | 17.2 µM (active) and 19.3 µM (active) |
| CN1CC(=O)NC1=N | inactive |
| CC/C=C\CC/C=C/CO | inactive |
| O=C(O)Cc1ccc(CCNS(=O)(=O)c2ccc(Cl)cc2)cc1 | inactive |
| C=COCC1CCC(CO)CC1 (stereo not given) | inactive |
| C[N+](C)(C)CC(O)CC(=O)[O-] (stereo not given) | inactive |
| CCCCCOC(=O)CCCCC | inactive |
| CCOC(=O)c1c(C)n(C)c2ccc(O)cc12 | inactive |
| CCc1nccnc1CC | inactive |
| COCCc1ccc(OCC(O)CNC(C)C)cc1 (stereo not given) | inactive |
| C[C@@H]1CCN(C(=O)[C@H](CCCN=C(N)N)NS(=O)(=O)c2cccc3c2NC[C@H](C)C3)[C@@H](C(=O)O)C1 | inactive |
| Nc1cc(=O)[nH]c(N)n1 | inactive |
| Cc1nc2c([nH]1)c(=O)n(C)c(=O)n2Cc1ccco1 | inactive |
| CC(C)(O)C(=O)c1ccccc1 | inactive |
| COC(C)(C)CCCC(C)CC=O (stereo not given) | inactive |
| CN1CCC(=C2c3ccccc3CC(=O)c3sccc32)CC1 | inactive |
| CC(C)NC(=O)NC(C)C | inactive |
| O=C(CCCN1CCN(c2ccccn2)CC1)c1ccc(F)cc1 | inactive |
| Nc1ccccc1S(=O)(=O)O | inactive |

Reference: PubChem BioAssay (Tox21)
